Source: PubChem BioAssay (EPA / NIEHS)
Results filed as inconclusive are left out. Where a structure was tested more than once in an assay, its records may differ in their call. Activity calls are given as the source filed them. How the source made its calls: active means hit-call score of the fitted dose curve at least 0.9, where 1 is the maximum; inconclusive means response in the unintended direction; inactive means score below 0.9.

Read-out: Cytochrome P450 2B6 (Homo sapiens) (UniProt P20813)
Assay: CLD_CYP2B6_24hr: CellzDirect (CLD) Gene Expression Assay for xenobiotic metabolism (CYP2B6) at 24 hours (AID 2283686)
Description: CLD_24hr is a cell-based, multiplexed-readout assay that uses hepatocyte, a human liver primary cell, with measurements taken at 24 hours after chemical dosing in a 96-well plate.CLD_CYP2B6_24hr is one of 16 assay component(s) measured or calculated from the CLD_24hr assay. It is designed to make measurements of mRNA induction, a form of inducible reporter, as detected with chemiluminescence signals by Quantitative Nuclease Protection Assay (qNPA) technology.Data from the assay component CLD_CYP2B6_24hr was analyzed at the endpoint, CLD_CYP2B6_24hr, in the positive analysis fitting direction relative to DMSO as the negative control and baseline of activity. Using a type of inducible reporter, gain-of-signal activity can be used to understand changes in the reporter gene as they relate to the gene CYP2B6. Furthermore, this assay endpoint can be referred to as a primary readout. To generalize the intended target to other relatable targets, this assay endpoint is annotated to the cyp intended target family, where subfamily is xenobiotic metabolism.
Human hepatocyte cultures were treated daily for two consecutive days with fresh dosing solutions containing appropriate concentrations of the 320 ToxCast chemicals (chemical identities were blinded to CellzDirect and other ToxCast collaborators), vehicle control (0.2% DMSO), and positive control inducers as summarized in Table 1. Due to the large number of treatment groups and chemicals examined, the ToxCast chemicals were divided into two groups (spanning two independent cultures of hepatocytes from separate donor preparations (Hu778: ToxCast plates 1 and 2; Hu776: ToxCast plates 3 and 4). Each preparation of human hepatocyte cultures was treated with respective vehicle control, medium only control, set of six positive controls/reference chemicals for the five hepatic receptor pathways, and a subset of eight of the ToxCast chemicals (indoxacarb, pyrithiobac-sodium, norflurazon, cyhalofop-butyl, methomyl, thiram, acetochlor, and propiconazole). These replicate data, coupled with internal replicates designed within the blinded ToxCast chemical library, provided additional data to evaluate interindividual differences between hepatocyte preparations and their potential impact on chemical profiles.Cell morphology and integrity were evaluated using phase-contrast microscopy as an indicator of hepatocyte cell health (Tyson & Green, 1987). Cultures for each treatment group (i.e., media, vehicle [0.2% DMSO], positive control inducers [multiple concentrations], and the ToxCast chemicals [multiple concentrations]) were observed and cell morphology was assessed relative to vehicle control cultures at each harvest time point (0, 6, 24, or 48 h). […] Images were evaluated at the conclusion of the study to assess changes in cell integrity and account for the effects of chemical exposure on uncharacteristic changes in concentration-dependent gene expression profiles. The results from these determinations of apparent cytotoxicity were annotated (yes/no) alongside the corresponding qNPA data for reference.At the conclusion of each treatment period, hepatocyte cultures (96-well) were washed with 1 volume of HBSS, lysed by addition of 25 ul ArrayPlate lysis buffer (HTG, Tucson, AZ), and 70 ul/well of Denaturation Oil, denatured by incubation at 95C for 10 min, and frozen at approximately -70C until analysis by nuclease protection assay (qNPA) (Roberts et al., 2007). For qNPA analysis, cell lysates were thawed at 50C for approximately 30 min, qNPA probes were added, and samples were incubated at 95C for 10 min to begin the detection process by denaturing the target RNA, dissociating the duplexes and secondary structure hybridization. At the conclusion of the hybridization period, S1 nuclease reagent was added to each sample to digest all nonprotected nucleotides at 50C for 60-90 min. […]

| SMILES | outcome | AC50 |
| --- | --- | --- |
| COC(=O)c1ccc(CNS(C)(=O)=O)cc1S(=O)(=O)NC(=O)Nc1nc(OC)cc(OC)n1 | inactive | – |
| CCCCCOC(=O)COc1cc(N2C(=O)C3=C(CCCC3)C2=O)c(F)cc1Cl | inactive | – |
| CSC(=O)c1cccc2nnsc12 | inactive | – |
| COC(=O)CSc1cc(N=c2sc(=O)n3n2CCCC3)c(F)cc1Cl | – | 2.48 µM (active) |
| CCCN(CCC)c1c([N+](=O)[O-])cc(C(F)(F)F)c(N)c1[N+](=O)[O-] | – | 4.48 µM (active) |
| CCNc1nc(N)nc(Cl)n1 | inactive | – |
| CC1(C)C(C=C(Cl)Cl)C1C(=O)OCc1cccc(Oc2ccccc2)c1 (stereo not given) | – | 7.12 µM (active) |
| c1ccc2[nH]c(-c3cscn3)nc2c1 | inactive | – |
| CCOC(=O)C(C)Oc1ccc(Oc2cnc3cc(Cl)ccc3n2)cc1 (stereo not given) | inactive | – |
| COC(=O)c1cccc(C)c1S(=O)(=O)NC(=O)Nc1nc(OCC(F)(F)F)nc(N(C)C)n1 | – | 4.98 µM (active) |
| CCC(C)OC(=O)N1CCCCC1CCO (stereo not given) | inactive | – |
| N#CSCSc1nc2ccccc2s1 | inactive | – |
| CCOC(=O)COc1cc(-n2ncc(C(F)(F)F)c(C)c2=O)c(F)cc1Cl | – | 6.56 µM (active) |
| COC(=O)c1ccccc1S(=O)(=O)NC(=O)Nc1nc(OC(F)F)cc(OC(F)F)n1 | inactive | – |
| COC(=O)c1ccc(I)cc1S(=O)(=O)NC(=O)Nc1nc(C)nc(OC)n1 | inactive | – |
| CCCOC(=O)NCCCN(C)C | inactive | – |
| CC(C)(c1ccc(O)cc1)c1ccc(O)cc1 | inactive | – |
| CCCCC(CC)COC(=O)c1ccccc1C(=O)O (stereo not given) | – | 5.12 µM (active) |
| CCCCC(CC)CN1C(=O)C2C3C=CC(C3)C2C1=O (stereo not given) | – | 9.04 µM (active) |
| CCN(CC)C(=O)c1cccc(C)c1 | – | 20 µM (active) |

| SMILES | outcome | AC50 |
| --- | --- | --- |
| Oc1ccc(C(c2ccc(O)cc2)C(Cl)(Cl)Cl)cc1 | inactive | – |
| CCCCOCCOCCOCc1cc2c(cc1CCC)OCO2 | – | 1.9 µM (active) |
| CCCN(CCC)C(=O)SCC | inactive | 0.0274 µM (active) |
| c1ccc(Nc2ccccc2)cc1 | – | 6.82 µM (active) |
| O=C(Nc1ccc([N+](=O)[O-])cc1Cl)c1cc(Cl)ccc1O | inactive | – |
| CCSC(=O)N(CC(C)C)CC(C)C | inactive | – |
| COc1nc(C)nc(NC(=O)NS(=O)(=O)c2ccccc2OCCCl)n1 | inactive | – |
| C=CCOC(Cn1ccnc1)c1ccc(Cl)cc1Cl (stereo not given) | – | 0.135 µM (active) |
| CCCCOC(=O)C(C)Oc1ccc(Oc2ccc(C(F)(F)F)cn2)cc1 (stereo not given) | inactive | – |
| COC(=O)c1c(Cl)nn(C)c1S(=O)(=O)NC(=O)Nc1nc(OC)cc(OC)n1 | inactive | – |
| Cc1nn(C)c(Oc2ccccc2)c1C=NOCc1ccc(C(=O)OC(C)(C)C)cc1 | – | 20 µM (active) |
| CCCCOC(=O)[C@@H](C)Oc1ccc(Oc2ccc(C(F)(F)F)cn2)cc1 | inactive | – |
| O=C(O)C1(C(=O)Nc2ccc(Cl)cc2Cl)CC1 | inactive | – |
| CCOC(=O)NCCOc1ccc(Oc2ccccc2)cc1 | – | 12.1 µM (active) |
| CC(C)(C)[C@@H](O)[C@@H](Cc1ccc(Cl)cc1)n1cncn1 | – | 2 µM (active) |
| CCCCCCC(C)OC(=O)COc1nc(F)c(Cl)c(N)c1Cl (stereo not given) | inactive | – |
| C#CCOC(=O)[C@@H](C)Oc1ccc(Oc2ncc(Cl)cc2F)cc1 | – | 0.000411 µM (active) |
| CN(C)C(=O)Nc1ccc(Cl)c(Cl)c1 | – | 2.49 µM (active) |
| CCN(Cc1c(F)cccc1Cl)c1c([N+](=O)[O-])cc(C(F)(F)F)cc1[N+](=O)[O-] | – | 0.365 µM (active) |
